# Rows were chosen to be rich in hits. Some 2.4% of all compounds tested hit in one or more screens of this group.
# D2 antagonist = D2 dopamine receptor (human) antagonism; HEK293 TREx D2 cells, calcium flux, dopamine EC80; inhibition, % at 10 µM; AID 485344; P14416; 2% of 340,000 active; in the data active = inhibition above about 30%; inactive = below that, where a call was filed; note: 0% is about no effect
#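 Cells plated overnight at 30 C with tetracycline; no-wash calcium dye, 30–90 min RT; 10 s baseline; compound pinned; 180 s read; EC80 dopamine added; another 180 s read.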
# D2 PAM-1 = potentiates the human D2 dopamine receptor allosterically; P14416; DiscoveRx D2 beta-arrestin cells, luminescence, 90 min; 100% = 57 uM dopamine signal; potentiation, % (concentration not given with the values); 0.23% of 360,000 active; in the data active = potentiation above about 50%; inconclusive = mostly about 30% to 49%
#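 D2 cells co-treated with compound plus 50 nM dopamine (EC20) for 90 min at 37 deg C to detect potentiation. Beta-arrestin recruitment was read as enzyme-fragment luminescence after 1 h at ambient temperature. Full response was set by 57 uM dopamine.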
# D2 ag-1 = agonists of human D2 dopamine receptor (beta-arrestin). activation, % (no concentration beside the values). DiscoveRx PathHunter D2 beta-arrestin, luminescence, 90 min; 100% = 57 uM dopamine signal. 0.084% of 360,000 active; in the data active = activation above about 40%; inconclusive = between about 15% and that limit
#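 Agonist mode: compounds alone added to overnight-plated D2 PathHunter cells for 90 min at 37 C, with 57 uM final dopamine (EC100) defining full response. Beta-arrestin recruitment detected by chemiluminescent reagent, read after 1 h at ambient temperature.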
# D2 ag-2 = D2 dopamine receptor (human) agonism; HEK293 T-REx D2 cells, calcium flux agonist mode; P14416; 0.53% of 340,000 active; activation, % at 2 µM;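 active = activation over 3 SD above normal in the single-dose calcium agonist read, cut at about 30% in these data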; note: 0% is about no effect
#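 HEK293 Trex D2 cells, tetracycline-induced, o/n 30 C 5% CO2; no-wash Ca dye, RT 30–90 min; 10-cycle baseline, 23 nl cpd added, kinetic Ca read 180 s; agonist hits = positive Ca response.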
# D2 PAM-2 = positively modulates the human D2 dopamine receptor allosterically. P14416. HEK293 T-REx D2, calcium flux, EC20 dopamine potentiation. potentiation, % at 10 µM. 0.34% of 340,000 active. AID 485347;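 active = potentiation over 3 SD above the plate norm, cut at about 30% in these data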; note: 0% is about no effect
#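 Calcium flux readout, no-wash dye, 1 read/s. Inducible HEK293 Trex D2 line, overnight 30 C. Compound alone 180 s (agonist flags), then EC20 dopamine, another 180 s to score potentiation.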
# D3 arrestin ag = activates human D3 dopamine receptor beta-arrestin recruitment. shares compounds with D2 ag-2. DiscoveRx D3 beta-arrestin cells, luminescence, 90 min. Potency, µM (series often up to 76.9 µM), for inactives: at the top dose activation, actives largely listed as activators. 4% of 2,300 active;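 note: potency is the fitted concentration of half-maximal effect; 100% = dopamine control response; nearly all actives have a fitted effect of over 70% in size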
# Target sequence (P35462 whole entry, looked up): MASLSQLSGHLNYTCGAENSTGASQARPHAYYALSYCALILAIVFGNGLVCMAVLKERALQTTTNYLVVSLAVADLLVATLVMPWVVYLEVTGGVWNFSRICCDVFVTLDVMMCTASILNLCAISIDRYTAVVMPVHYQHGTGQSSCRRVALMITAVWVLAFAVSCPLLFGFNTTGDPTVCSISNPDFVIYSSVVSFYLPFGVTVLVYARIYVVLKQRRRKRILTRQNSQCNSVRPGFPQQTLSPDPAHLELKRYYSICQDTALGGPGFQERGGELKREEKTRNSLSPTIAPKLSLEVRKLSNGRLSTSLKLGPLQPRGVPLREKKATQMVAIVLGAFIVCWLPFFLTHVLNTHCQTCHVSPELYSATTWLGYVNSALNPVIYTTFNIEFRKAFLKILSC
# D2 ag-3 = D2 receptor agonism, beta-arrestin counterscreen; shares compounds with D2 ag-2; DiscoveRx PathHunter D2 beta-arrestin, luminescence, 90 min; response scale: percent relative to full dopamine signal; Potency, µM (titrated, usually from 76.9 µM), inactives show at the highest dose activation, usual class: activators; 5.9% of 2,300 active; AID 720507; note: potency is the fitted concentration of half-maximal effect; % of control where 0% means no effect; nearly all actives have a fitted effect of over 70% in size
# * hit, by the source's call; u = inconclusive; x = no result given; ! = not confirmed by another sample. Unless noted, calls come from the whole dose curve; as a rule, active = well fitted activation curve with a large enough effect; inconclusive = small, poorly fitted or top-dose-only effect; inactive = flat fitted curve, though single readings scatter.
SMILES,D2 antagonist,D2 PAM-1,D2 ag-1,D2 ag-2,D2 PAM-2,D3 arrestin ag,D2 ag-3
CCNC(=S)NC1CC2CCCC(C1)N2Cc1ccco1 (stereo unspecified),6,-25,2,0,-19,x,x
O=C(NCCNC1CCC(c2ccccc2)CC1)c1cccs1 (stereo unspecified),48*,-18,-2,50*,-11,-5%,-3%
Cc1cccc2cc(CNCC3CCCO3)c(Cl)nc12 (stereo unspecified),12,-6,8,45*,-23,4%,20%
N/C(=N\OC(=O)c1ccccc1Cl)c1ccc(Cl)cc1,x,26,u,x,x,x,x
O=[N+]([O-])c1c(NCCO)cc(N2CCN(Cc3ccc4c(c3)OCO4)CC2)c2nonc12,-12,-25,-3,40*,-19,-1%,13%
CCc1ccc(NC(=O)COCc2cc(-c3ccc(F)cc3)on2)cc1,x,x,x,1,0,x,x
OC(COCc1ccc(Cl)cc1)CN1CCN(c2ccccn2)CC1 (stereo unspecified),84*,-1,45*,83*,-24,u,u
CCOc1ccc(OCC)c(NC(=O)C(NS(=O)(=O)c2ccc(Br)s2)c2ccccc2)c1 (stereo unspecified),x,x,x,x,-1,x,x
COc1cccc(OCC(O)CN2CCN(c3ccccc3)CC2)c1 (stereo unspecified),83*,0,u,79*,-24,u,u
Fc1cccc(CN2CCN(c3ncccn3)CC2)c1,83*,55*,80*,77*,-29,u,1.4µM*
COc1ccc(-c2cc(C(=O)N3CCCC(C(F)(F)F)C3)c3ccccc3n2)cc1 (stereo unspecified),7,1,2,0,9,-7%,-2%
COc1ccc(CNC(=O)Cn2c(=O)nc(-c3ccccc3F)c3cc(Cl)ccc32)cc1,x,x,x,-3,0,x,x
Cc1ccc(C)c(CN2CCC(CNC(=O)C(CC(C)C)N3Cc4ccccc4C3=O)CC2)c1 (stereo unspecified),x,x,x,2,-17,x,x
Cc1ccc(CN2CCN(C(=O)CC(C)C)CC2)cc1,x,7,9,x,x,2%,10%
CCOC(=O)c1cccc(OCC(O)CNCCOc2ccccc2F)c1 (stereo unspecified),83*,4,47*,81*,-31,15%,u
OC(COCC1COc2ccccc2O1)CN1CCN(c2ccccn2)CC1 (stereo unspecified),83*,25,45*!,77*,-23,u,u
Fc1ccc(CN2CCN(c3ncccn3)CC2)c(F)c1,79*,29,60*,95*,-24,u,16µM*
CCOC(=O)c1cnn(-c2ccc(OC)cc2)c1C1CCN(C(=O)OC(C)(C)C)CC1,x,x,x,0,5,x,x
Brc1cccc(CN2CCN(c3ncccn3)CC2)c1,85*,u,73*,73*,-17,26%,11µM*
CCOc1ccc(CNCc2c(C(=O)O)c(C)n(Cc3ccc(C)cc3)c2C)cc1,x,x,x,0,-5,x,x
CCc1ccc2c(CN3CCC(C(=O)OC)CC3)cc(=O)oc2c1,106*,21,66*,106*,-42,4µM*,8.9µM*
COc1ccc2c(c1)c(=O)c(C(=O)c1ccc(F)cc1)cn2CC(=O)Nc1ccc2c(c1)OCO2,x,x,x,0,-18,x,x
CCOC(=O)N1CCC(NC(=O)c2ccc(Cl)cc2)CC1,2,-13,-4,0,-6,x,x
CN(CC(=O)NCCN1CCN(c2ccccc2)CC1)S(=O)(=O)c1ccc2c(c1)CCC(=O)N2,75*,-6,1,82*,-22,u,u

# Screening results as filed in PubChem BioAssay.
